Consider 45 compounds from PMC4336329 (PLoS ONE, 2015).

Screen size: about 310,000 compounds; about 14,000 (4.5%) showed an effect of 50% or more. The effect is printed as a negative number. The sample holds strong results, similar compounds and a random draw of the others, so the mix is not that of the screen.
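Also: peak tail current of the secondary pulse compared with the same well before compound.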

The target of this assay is human ether-à-go-go-related gene (hERG) potassium channel (human, UniProt Q12809). The experiment in a line: primary screen, population patch clamp on CHO cells stably expressing hERG; higher = less effect of the substance.
Chain of human ether-à-go-go-related gene (hERG) potassium channel (Q12809 whole entry, looked up): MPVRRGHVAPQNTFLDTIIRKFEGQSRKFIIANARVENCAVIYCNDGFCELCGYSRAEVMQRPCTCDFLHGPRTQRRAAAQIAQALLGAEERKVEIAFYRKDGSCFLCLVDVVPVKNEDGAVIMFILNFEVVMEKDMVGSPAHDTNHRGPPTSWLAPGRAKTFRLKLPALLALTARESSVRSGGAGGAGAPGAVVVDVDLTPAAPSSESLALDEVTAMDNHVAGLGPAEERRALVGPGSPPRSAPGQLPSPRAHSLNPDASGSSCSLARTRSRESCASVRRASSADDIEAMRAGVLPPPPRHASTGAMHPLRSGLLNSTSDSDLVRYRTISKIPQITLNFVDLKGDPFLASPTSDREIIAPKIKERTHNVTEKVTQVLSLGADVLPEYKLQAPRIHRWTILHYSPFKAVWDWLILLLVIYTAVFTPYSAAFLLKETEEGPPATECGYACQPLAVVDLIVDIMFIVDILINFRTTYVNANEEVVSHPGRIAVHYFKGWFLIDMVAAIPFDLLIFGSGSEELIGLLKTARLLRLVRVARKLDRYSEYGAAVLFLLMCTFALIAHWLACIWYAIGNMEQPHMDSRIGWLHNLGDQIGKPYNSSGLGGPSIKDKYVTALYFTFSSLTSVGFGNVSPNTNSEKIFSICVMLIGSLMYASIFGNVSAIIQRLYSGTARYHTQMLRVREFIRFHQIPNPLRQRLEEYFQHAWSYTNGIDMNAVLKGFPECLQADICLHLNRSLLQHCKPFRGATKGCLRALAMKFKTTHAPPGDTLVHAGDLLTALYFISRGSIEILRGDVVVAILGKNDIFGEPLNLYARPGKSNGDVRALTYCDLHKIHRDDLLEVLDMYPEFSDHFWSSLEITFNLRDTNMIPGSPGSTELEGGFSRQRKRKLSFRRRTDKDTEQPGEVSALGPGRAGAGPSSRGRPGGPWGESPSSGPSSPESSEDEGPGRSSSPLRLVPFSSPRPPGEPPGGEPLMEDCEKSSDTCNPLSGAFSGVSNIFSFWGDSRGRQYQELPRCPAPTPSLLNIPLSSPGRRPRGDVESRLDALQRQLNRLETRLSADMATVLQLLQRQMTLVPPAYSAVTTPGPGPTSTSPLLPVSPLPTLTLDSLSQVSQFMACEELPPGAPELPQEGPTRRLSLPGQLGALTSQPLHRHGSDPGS
For `CCOc1ccc(N2CC(C(=O)N3CCCCCC3)CC2=O)cc1` (stereo not drawn), the “hERG current change (%, negative = inhibition) at 10uM” value is -7.34%. The same measure for `CCOc1ccc(CN(C)CC(=O)c2c(N)n(Cc3ccccc3)c(=O)n(CC)c2=O)cc1OC`: -75.5%; for `CN(Cc1ccco1)C(=O)c1ccc(OC2CCN(Cc3ccccn3)CC2)cc1`: -6.63%.

On to `CCOc1cc(C)c(S(=O)(=O)N2CCCC2)cc1C`, for which the “hERG current change (%, negative = inhibition) at 10uM” value came to -14.6%. The same measure for `Cc1cccc(-c2ncc(CN3CCCC(CO)(Cc4cccc(Cl)c4)C3)cn2)c1` (stereo not drawn): -20.6%; for `CCOC(=O)CNC(=O)N1CCCC(C(=O)c2cc(C)c(OC)c(C)c2)C1` (stereo not drawn): 9.16%; for `O=C(Nc1ccccc1N1CCN(C(=O)c2ccc(Cl)cc2)CC1)c1cccc([N+](=O)[O-])c1`: -75%. In the case of `CCOc1ccc(Cl)cc1S(=O)(=O)N1CCC(C(=O)NCC2CCCO2)CC1` (stereo not drawn) it was -2.63%; in that of `CCN(CC)C(=O)c1ccc2c(=O)n(CCOC)c(=S)[nH]c2c1`, -7.02%.

In the case of `Cc1nc2ncnn2c(N2CCN(S(=O)(=O)c3ccc(Br)cc3)CC2)c1C`, the “hERG current change (%, negative = inhibition) at 10uM” value was -20.7%.

With `O=C(CC1SC(=O)N(Cc2ccccc2Cl)C1=O)Nc1nccs1` (stereo not drawn), the “hERG current change (%, negative = inhibition) at 10uM” value is -5.31%. The same measure for `CCOC(=O)N1CCC(N2Cc3cccc(C(=O)Nc4cc(F)ccc4F)c3C2=O)CC1`: -23.1%; for `Brc1ccc(CN2CCCCCC2)cc1`: -30.3%; for `CN(Cc1ccc(F)cc1)C(=O)c1cccc(S(=O)(=O)N2CCN(c3ccc(F)cc3)CC2)c1`: -34.6%.

For `C=CCn1c(O)c(C=Nc2c(C)n(C)n(-c3ccccc3)c2=O)c(=O)[nH]c1=O`, the “hERG current change (%, negative = inhibition) at 10uM” value is reported as -81.6%.

With `COCCn1c(SCc2nnc(-c3ccc(OC)c(OC)c3)o2)nnc1-c1ccncc1`, the “hERG current change (%, negative = inhibition) at 10uM” value was 1.42%. The same measure for `CC(=O)Nc1ccc(OCCC[n+]2cccc(C(=O)[O-])c2)cc1`: 12.5%; for `Cc1cccc(N2CCN(CC(=O)NCC3CCCCC3)CC2)c1C.Cl`: -6.63%; for `Cc1cc(-c2nnc(CCC(=O)NCc3ccc(OC(F)(F)F)cc3)o2)no1`: 3.05%.

On to `COC(=O)c1cc(C#N)c(=O)[nH]c1C`, for which the “hERG current change (%, negative = inhibition) at 10uM” value is recorded as 20.3%. In the case of `CCC(=O)N1CC(=O)Nc2ccc(Br)cc2C1c1ccccc1` (stereo not drawn) it was -11.6%.

As for `CCCCC(=O)Nc1ccc(C(=O)NNC(=O)CCCOc2ccc(Cl)cc2Cl)cc1`, the “hERG current change (%, negative = inhibition) at 10uM” value was determined as 7.25%. `Cc1ccc(NC(=O)Nc2ccc([N+](=O)[O-])cc2)nc1`: the “hERG current change (%, negative = inhibition) at 10uM” value was found to be 9.85%. The same measure for `COc1ccc(-c2nc3ccccc3c(=O)n2CCCN2CCOCC2)cc1`: 6.17%; for `O=C(O)c1cc(-c2ccc(/C=C3\NC(=O)N(c4ccc(Cl)cc4)C3=O)o2)ccc1Cl`: 7.5%. In the case of `CCCCCCC(O)(CCN1CCCCC1)c1ccccc1.Cl` (stereo not drawn) it was -70.3%; in that of `COc1cccc(C2NC(CC(C)C)(C(=O)O)C3C(=O)N(Cc4ccccc4)C(=O)C23)c1O` (stereo not drawn), 10.2%; in that of `Cc1cccc2cc(-c3nc4c(C)cccn4c3NCc3ccco3)c(=O)[nH]c12`, -11.5%. For the compound `CCCCN(CC)CCCNC(=O)c1cc2cc3ccc(C)cc3nc2o1`, the “hERG current change (%, negative = inhibition) at 10uM” value is given as -53.4%.

For the compound `OC(CNCCc1ccccc1)COc1ccc(OCC(O)CNCCc2ccccc2)cc1` (stereo not drawn), the “hERG current change (%, negative = inhibition) at 10uM” value is on record as 1.24%. The same measure for `CCC(CC)C(=O)N1CC(=O)Nc2ccc(Br)cc2C1c1ccccc1` (stereo not drawn): -73.5%. The same measure for `COc1ccc(N2CC(O)(c3ccc(F)cc3)[N+]3=C2CCCC3)cc1.[Br-]` (stereo not drawn): -3.37%.

In the case of `CC(Nc1nc(N2CCCC2)nc2ccccc12)c1ccccc1` (stereo not drawn), the “hERG current change (%, negative = inhibition) at 10uM” value was -79.2%.

`Cc1cccnc1NC(=O)CNC(=O)c1cccs1`: the “hERG current change (%, negative = inhibition) at 10uM” value amounted to -8.89%. Regarding `OCC1(Cc2ccccc2F)CCCN(Cc2c(F)ccc(F)c2F)C1` (stereo not drawn), the “hERG current change (%, negative = inhibition) at 10uM” value was -55.5%. In the case of `C=CCn1c(=NC(=O)C2CCCCC2)sc2cc(NC(C)=O)ccc21`, the “hERG current change (%, negative = inhibition) at 10uM” value is on record as -2.15%. In the case of `Cc1cc(C)n(-c2ccc(C(=O)Nc3ccc(S(=O)(=O)N(C)C)cc3)cc2)n1` it was -40.8%; in that of `CC(=O)Nc1ccccc1NC(=O)C/C(C)=N/NC(=O)c1ccccn1`, 16.1%.

As for `CC1(C)Cc2c(sc(NC(=O)c3ccc(Br)o3)c2C#N)CO1`, the “hERG current change (%, negative = inhibition) at 10uM” value is 16.6%. In the case of `CCn1c(=O)cc(SCC(=O)NCCCN2CCN(c3ccc(F)cc3)CC2)c2ccccc21` it was -46%; in that of `Oc1ccc(Nc2nc(-c3ccc(O)cc3)cs2)cc1`, 18.9%. In the case of `CCN(CC(=O)Nc1c(F)cccc1F)C(=O)CCNS(=O)(=O)c1ccc(C)c(C)c1` it was 1.26%; in that of `CCOc1ccccc1NC(=O)c1cc(CC(C)C)oc1C`, -0.536%. The same measure for `CCOC(=O)N1CCN(C(=O)c2ccccc2CCc2ccccc2)CC1`: -59.1%; for `CCC(=O)c1ccc(OCC(O)CN2CCN(c3cccc(C(F)(F)F)c3)CC2)cc1` (stereo not drawn): -55.2%.
